# Dicer processing – human Dicer pre-microRNA cleavage inhibition | z-score at 25 µM | cat-ELCCA pre-miR-21 Dicer processing, chemiluminescence; stronger effect = higher value | actives 6% (n = 47,000) | Q9UPY3 | AID 1347074; in the data active = z-score above about 3, passing the limit was not always enough;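 also: plate controls were vehicle for no effect and no enzyme for full effect; higher signal means more uncleaved substrate so more Dicer inhibition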
# The depositor's hits bear a star. This excerpt belongs to a sample that is enriched for hits.
SMILES,Dicer processing
O=C(O)c1ccc(N2C(=O)c3cccnc3C2=O)cc1,4.45*
CCOc1ccc2[nH]c(C)c(CN3CCCC3)c(=O)c2c1,0.61
O=C(O)CCC(=O)CCC(=O)c1ccc(Br)cc1,1.55
C=CCN1C(=O)C2(/C(=C(/O)c3ccc(OCC)cc3)C(=O)C(=O)N2CCN(C)C)c2ccccc21 (configuration not stated),-0.01
O=C(O)CCCNc1nc(Cl)nc(N2CCOCC2)n1,4.72*
Nc1ccc(C(=O)OCCCc2nc3ccc(N)cc3[nH]2)cc1,-2.27
O=C(NC(c1ccccc1)c1ccc2cccnc2c1O)c1ccccc1 (configuration not stated),5.95*
C=CCN1C(=O)C(O)(CC(=O)c2ccc(OCC)cc2)c2ccccc21 (configuration not stated),-1.43
NC(=O)C1CCN(c2cnc3ccccc3n2)CC1,1.8
CCOc1ccc(C2CC(c3ccc(OC)c(OC)c3)n3ncnc3N2)cc1 (configuration not stated),0.03
N=C(N)SCCN1C(=O)c2ccccc2C1=O,-0.54
O=C(Nc1ccc(Cl)cc1)N1CCOC1c1cccs1 (configuration not stated),4.16*
Cn1cnc(S(=O)(=O)Oc2ccc(Cl)cc2)c1,-0.03
NC(=O)c1sc(-c2ccc(Cl)cc2)cc1NS(=O)(=O)c1cc(C(F)(F)F)cc(C(F)(F)F)c1,3.7*
CCCCN1CN=C(Nc2nc(C)c3cc(OCC)ccc3n2)NC1,1.2
COc1cccc2c1OC(c1ccc(F)cc1)N1N=C(c3ccccc3O)CC21 (configuration not stated),8.55*
CCOC(CC(C(=O)N(C)C)(c1ccccc1)c1ccccc1)OCC,-0.47
O=S(=O)(Nc1ccc(Br)cc1)c1ccccc1,1.76
COc1ccc(N2C(=O)CC(c3ccccc3)C2=O)cc1 (configuration not stated),4.33*
N=C1SC2CS(=O)(=O)CC2N1c1ccccc1 (configuration not stated),-0.16
Nc1ccc2nc(/C=C/c3ccccc3)[nH]c2c1,3.2*
CCOc1ccc(S(=O)(=O)Nc2cccc(Br)c2)c2ccccc12,0.53
O=[N+]([O-])c1ccc2c(c1)S(=O)(=O)CC2Sc1ccc(Cl)cc1 (configuration not stated),-0.38
CCCCCOC(=O)C1=C(C)NC2=C(C(=O)CCC2)C1c1ccccc1OC(C)C (configuration not stated),-0.33
CCOC(=O)Cn1cc(C(=O)C2CC2)c2ccccc21,1.79
SMILES,Dicer processing
O=S(=O)(c1ccccc1)c1ccc(S(=O)(=O)N2CCCCC2)s1,-0.26
c1ccc(-c2nc3ccccc3nc2-c2ccccc2)cc1,1.19
O=S(=O)(Nc1ccc2oc(-c3ccccc3F)nc2c1)c1ccccc1,-0.51
O=c1cc(CSC(=S)N2CCSCC2)c2ccccc2[nH]1,-0.65
CC(C)COC(=O)C1C2C=CC3(CN(Cc4cccs4)C(=O)C13)O2 (configuration not stated),-1.13
COCCOc1nc2c(c(=O)n(C)c(=O)n2C)n1CCc1ccccc1,1.62
Cc1ccc(-c2nc(/N=C/N(C)C)sc2C)cc1Cl,-0.43
O=C(O/N=C1\CCCCC1Cn1ccnc1)c1ccc(Cl)cc1 (configuration not stated),1.18
Cc1c(Cl)cc([N+](=O)[O-])cc1Cl,-0.06
O=C1c2oc3ccc(Cl)cc3c(=O)c2C(c2ccc(O)cc2)N1Cc1ccc(F)cc1 (configuration not stated),-0.74
COc1ccc(C2=Cc3ccccc3C(C)(C)O2)cc1,-1.42
CC(C)n1cc(-c2noc(-c3ccccc3Cl)n2)c(=O)n(Cc2ccccc2)c1=O,1.01
Cc1cc(Cl)ccc1NC(=S)NNC(=O)c1ccccc1Cl,-1.41
COc1ccc(C2Nc3ccc(C(=O)c4ccccc4)cc3NC3=C2C(=O)CCC3)cc1O (configuration not stated),0.28
COc1cc2c(c(OC)c1OC)Cc1cc(OC)c(OC)c(OC)c1C2,-0.55
CC12CN3CC(C)(CN(C1)C3c1ccc(O)c(O)c1)C2 (configuration not stated),3.11*
Cc1ccc(/C=C2\NC(=S)NC2=O)cc1,4.74*
O=C1/C(=C/c2ccco2)COC/C1=C\c1ccco1,1.39
COc1ccc(OC)c(S(=O)(=O)Nc2cc(Cl)c3oc(=O)sc3c2)c1,-0.17
COc1ccc(NC(=O)Nc2cncc(C#Cc3ccccc3)c2)cc1,0.81
CC(C)(C)c1cc2nc(C(F)(F)F)cc(SCCOC(=O)c3ccc(Cl)cc3)n2n1,-0.18
Nc1ccc(S(=O)(=O)NCc2ccco2)cc1,1.07
COc1ccc(C2C(C(=O)OC(C)C)=C(C)NC3=C2C(=O)CC(C)(C)C3)c(OC)c1 (configuration not stated),1.12
O=C(c1ccccc1)C(C(=O)N1CCc2ccccc2C1)n1cc(Cl)ccc1=O (configuration not stated),-0.4
O=c1[nH]c2cc(F)ccc2c(O)c1-c1ccccc1,-1.84
SMILES,Dicer processing
N#Cc1c(Cl)cccc1N1CCC(C(=O)N/C=N/O)CC1,-0.57
COC(=O)c1ccc(C2Oc3ccccc3C3CC(c4cc(OC)ccc4O)=NN32)cc1 (configuration not stated),2.66
COc1ccc(OC(=O)c2c(C)nn(-c3ccccc3)c2C)cc1,0.4
NNC(=O)c1cn2cc(C(F)(F)F)cc(Cl)c2n1,4.81*
O=C(Oc1c(-c2ccccc2)c(=O)n2c3c(cccc13)CCC2)c1cccs1,-1.03
O=C(O)CNc1ncnc2ccccc12,3.56*
Cn1c(=O)n(C)c2cc(S(=O)(=O)Nc3ccc(C(=O)O)cc3)ccc21,0.33
CCOC(=O)NN(C(=O)OCC)C1=CC(c2ccccc2)Oc2ccccc21 (configuration not stated),0.33
FC(F)(F)c1cnc(SCc2ccc(Cl)cc2Cl)c(C(F)(F)F)c1,-6.99
Cc1ccc2c(c1)-c1cc(C)nn1C(c1cccc(O)c1O)N2 (configuration not stated),32.5*
S=c1[nH]c2cc(Cl)cc(Cl)c2o1,-0.92
COc1ccc(OC(=O)c2ccncc2)cc1,1.9
Cn1cc(Cl)c(/C=C(\C#N)C(=O)c2ccc(Cl)cc2)n1,0.36
COc1ccc(C=Nc2cccc(NC(=O)c3ccccc3O)c2)cc1,1.86
COc1ccc(O)c(C2=NN3C(C2)c2cccc(OC)c2OC3c2cccc(O)c2)c1 (configuration not stated),5.07*
Cc1ccc(-c2nnn(CC(=O)NNC(=O)C(C)(C)C)n2)cc1,-0.06
COc1ccc(C(=O)CSc2n[nH]c(-c3ccco3)n2)cc1C,5.61*
O=C(Nc1ccc(N2CCOCC2)cc1)c1ccco1,-0.66
O=C1Nc2ccccc2C1=NCCCN=C1C(=O)Nc2ccccc21,-1.18
O=S(=O)(c1ccccc1)N1CCSC1c1ccc(Br)cc1 (configuration not stated),0.54
CCN(CC)C(=O)CN(C#N)c1nc(C)cc(C)n1,2.89
Cc1nnc2n1NC(c1ccc(F)cc1)C(C(=O)Nc1ccc(Br)cc1Cl)S2 (configuration not stated),3.38*
O=C(CSc1nc2sc3c(c2c(=O)[nH]1)CCCC3)N1CCCCC1,-0.27
CCCCN1C(=O)C(O)(CC(=O)c2ccccn2)c2cc(Br)ccc21 (configuration not stated),2.62
Nc1nonc1-c1nc2ccccc2n1CC(=O)Nc1ccc(F)cc1,-1.04
Nc1ccc2oc(-c3ccccc3)nc2c1,0.65

# Bioassay records (PubChem)
